The supplement of paper PMC5499739
The full ranking holds about 16,000 sequences; the median of “Z-score” is about -0.37, and the highest 2% start at about 3.1. Only a selection was taken, and the highest values are over-represented in it overall.

System: RBM10 RRM1-ZnF-RRM2 (GST-tagged construct)
Assay: RNAcompete 7-mer binding Z-score; higher = stronger binding preference
In short: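 A designed pool of 241 399 RNAs, each up to 41 nt and transcribed from microarray-derived DNA templates, was used at 1.5 nmol with 20 pmol of GST-tagged RBM10 constructs. The mixture, in 1 ml Hepes pH 7.8 buffer with KCl, NaCl, glycerol, DTT, BSA and glutathione Sepharose beads, was held 30 min at 4°C and then washed four times for 2 min at 4°C. Bound RNA was read out by microarray hybridisation, and enrichment of each heptamer motif was scored as a one-sided Z-score over the probes carrying it.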

Row | Sequence | RNAcompete 7-mer binding Z-score
1 | UGUGGGG | 3.75
2 | GCAAGUG | 0.709
3 | GGGUAUG | 3.69
4 | CGGAAGA | 0.862
5 | CGUGGGA | 2.39
6 | AAUGGAG | 3.01
7 | AGUGGUA | 1.92
8 | AGGGUUU | 2.4
9 | AACGGAA | 1.91
10 | UUAGGGA | 2.36
11 | ACAUCCU | -0.839
12 | CGGAAUG | 1.33
13 | CGAAGGU | 1.34
14 | GGGGUUC | 1.83
15 | GGUCAGC | 0.716
16 | UCAUUAU | -0.621
17 | CUACUAU | -0.657
18 | GUUCACG | -0.355
19 | AGAGAGG | 1.58
20 | AGGCCUG | -0.632
21 | GAGCGAC | 0.177
22 | UCUUCGG | -0.657
23 | CUGUGGG | 1.63

Row | Sequence | RNAcompete 7-mer binding Z-score
24 | AUCUCGC | -0.894
25 | CUCCGUC | -0.894
26 | UGUAGGA | 1.9
27 | GAGGGGG | 2.83
28 | CGGAGGU | 2.46
29 | UAGAAGG | 3.2
30 | GGAAAAA | 1.95
31 | GAAGGAA | 4.54
32 | UAGCGGA | 1.01
33 | UGAGGUA | 1.87
34 | CGGGAUG | 2.31
35 | GUAGUCU | -0.256
36 | AGGGAAC | 3.06
37 | AUGGGGU | 3.91
38 | CGAAGCC | -0.449
39 | AGAGGGC | 1.02
40 | UCAGGGA | 2.05
41 | CCUCGGC | -0.701
42 | GAGAUGG | 4
43 | CUUGGGG | 1.13
44 | GGGUACU | 2.05
45 | CAUAAGG | 0.548
46 | AAUGGGC | 2.92

Row | Sequence | RNAcompete 7-mer binding Z-score
47 | AAUGGGA | 4.69
48 | GGAGGCU | 1.29
49 | GGCAAAG | 1.95
50 | CGGUAAA | 0.352
51 | UGUAAAG | 0.257
52 | UGGGAAU | 2.42
53 | GAGUCCU | -0.453
54 | AAGGUAG | 3.82
55 | GUCUAAC | -0.486
56 | UCGUAAG | -0.326
57 | GAUUGGC | 0.927
58 | CCAUUUU | -1.08
59 | ACGAGGU | 1.36
60 | CCGGGGU | 1.71
61 | CAGGGAG | 3.08
62 | AAAGGAC | 2.6
63 | GCGGGUG | 2.75
64 | GGUUAGG | 4.22
65 | CGGGUCC | 0.723
66 | AUUGGGG | 3.16
67 | CAAGGAG | 2.31
68 | AGGUGGG | 3.44
69 | CGGAUGG | 1.87

Row | Sequence | RNAcompete 7-mer binding Z-score
70 | GGGGAUG | 3.68
71 | AGGGAAG | 4.36
72 | GGCGGGG | 3.64
73 | AGUCGCG | -0.0634
74 | GGGCAGA | 2.25
75 | AGGGGGG | 2.05
76 | CUAUGGG | 1.08
77 | GGAUCGC | 0.538
78 | GGACAGA | 1.44
79 | GGGGAAA | 3.02
80 | ACAUCAG | -0.191
81 | GGAUAGG | 4.1
82 | UGGUACA | 0.949
83 | AAGGAGA | 3.18
84 | UGCAGGG | 2.53
85 | CAAAGGG | 2.78
86 | UCUUGCG | -0.664
87 | GCCACUU | -0.992
88 | AGUCGAC | 0.00944
89 | CACGUUA | -0.406
90 | GUAGGGA | 4.26
91 | AUGGGUC | 2.15
92 | GGUGGGU | 3.47

Row | Sequence | RNAcompete 7-mer binding Z-score
93 | UGGGAAA | 2.49
94 | GAGCGGG | 3.33
95 | UGUUGUU | -0.286
96 | AGGUUGG | 2.71
97 | CGCACGG | -0.0124
98 | GUGCUAG | 0.268
99 | CUGGGUA | 1.78
100 | GAGCGGU | 1.51
101 | UUACAUU | -0.686
102 | GGCGAGC | 1.87
103 | GUGGGGC | 3.47
104 | CACGGGA | 1.66
105 | CAUUCUA | -0.821
106 | GACCCCC | -0.551
107 | AAGGACA | 3.12
108 | UGGGGUA | 3.36
109 | ACUUGGU | -0.267
110 | UGAGGGG | 3.5
111 | GUUAGUG | 0.953
112 | UCGGGUG | 1.96
113 | GGGAGCC | 0.891
114 | GUGGGUG | 3.76
115 | GUGGGAG | 3.99

Row | Sequence | RNAcompete 7-mer binding Z-score
116 | GAACAGG | 3.18
117 | UUGUCAA | -0.741
118 | CGGAGGG | 2.92
119 | UGAUCCA | -0.515
120 | AGAAUGU | 0.184
121 | AUAAGUU | -0.249
122 | UGGGUUG | 2.56
123 | GGGCGAG | 3.88
124 | UGGGAGA | 2.56
125 | GUAUGGA | 2.44
126 | AAAGAAC | -0.0343
127 | GGACAGU | 1.01
128 | CUCGGGA | 0.228
129 | GGGGGGC | 2
130 | AACGGGG | 3.65
131 | UAGGGAC | 2.24
132 | GGAUUGG | 3.28
133 | AGGUAAA | 2.1
134 | UUGGUGA | 1.39
135 | ACAGGAG | 2.7
136 | GAGGGUU | 2.88
137 | GAUAAGG | 3.81
138 | AGAAAGG | 4.73

Row | Sequence | RNAcompete 7-mer binding Z-score
139 | GAGAGGG | 2.75
140 | AGUUCCU | -0.77
141 | GUAAAAG | 0.767
142 | GAAGGUU | 2.96
143 | UGGGGGA | 3.33
144 | AGCAGGG | 3.39
145 | UGAUAUA | -0.366
146 | AUUCCGG | -0.559
147 | GGGUGAG | 4.12
148 | GGAAAUC | 0.931
149 | AGAAUGA | 0.275
150 | AUAGGAG | 2.27
151 | UCCUUAA | -0.715
152 | GUCUCUC | -0.719
153 | AGGGUAC | 2.7
154 | UAUGGAA | 1.22
155 | GAGGAGG | 2.99
156 | GAACGGU | 1.56
157 | GCACGGU | 0.519
158 | UCGCGCA | -0.595
159 | GUCAAUU | -0.602
160 | CUUCCAU | -0.799
161 | AUGGGCA | 2.7

Row | Sequence | RNAcompete 7-mer binding Z-score
162 | GGUAUGG | 4.03
163 | UUGGGAA | 1.92
164 | AGGGGCA | 2.36
165 | CCUCCAA | -0.857
166 | CUGCCAG | -0.606
167 | AAUAUAC | -0.26
168 | AAGGGAC | 3.43
169 | AAGUUAC | -0.289
170 | UUGGGUA | 1.95
171 | CUAGGAG | 0.534
172 | GGCGGGU | 2.57
173 | CGCGAAC | -0.435
174 | AAGGGGU | 4.33
175 | CGCCGAA | -0.646
176 | GUAAAGU | 0.396
177 | UAGGCGG | 1.79
178 | AAGAAGA | 1.03
179 | CGCGAGG | 0.833
180 | GAGGGGC | 2.44
181 | AAGAAGG | 3.81
182 | AAUAGGG | 3.5
183 | UUUGAGU | -0.213
184 | UAAGCAU | -0.555
